Compound activity (PubChem)
Most compounds without a hit are left out; they make up all but 19% or so of the library.
HT1080 IDH1KD tx: qHTS for induction of synthetic lethality in tumor cells producing 2HG: qHTS for the HT-1080-IDH1KD cell line. HT-1080 IDH1 knockdown viability, ATP luminescence, 48 h. Potency, µM (titrated, usually from 46.1 µM), usual class: cytotoxic. actives 2% (n = 360,000). AID 686971, 2013
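HT-1080-IDH1KD cells (IDH1 knocked down), 750/well in RPMI with 5% FBS, treated with compound 48 h at 37 degrees C. Viability by CellTiter-Glo luminescence, normalised to DMSO and no-cell wells; concentration-response curves classed.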
IL1B secr inh: qHTS for Inhibitors of Inflammasome Signaling: IL-1-beta AlphaLISA Primary Screen; actives 4.7% (n = 360,000); activity change, % at 57.5 µM; THP-1 LPS/ATP IL-1B secretion, AlphaLISA, 16 h; active compounds read low; in the data active = activity change below about -50%; inconclusive = mostly about -30% to -49%
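THP-1 cells pretreated 1 hr with compounds (up to 57.5 uM final), then stimulated with LPS (250 ng/mL final) plus ATP (1.25 mM final); secreted IL-1B measured by AlphaLISA after 16 hr, decreased signal indicating inhibition.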
HT1080NT lethal: qHTS for induction of synthetic lethality in tumor cells producing 2HG: qHTS for the HT-1080-NT fibrosarcoma cell line; actives 1.6% (n = 360,000); Potency, µM (series often up to 46.1 µM), hits mostly cytotoxic; HT-1080-NT fibrosarcoma viability, CellTiter-Glo ATP luminescence, 48 h;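 note: NT is the 2HG producing partner of a matched IDH1 knockdown line; nearly all actives have a fitted effect of over 55% in size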
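A 48-hour cytotoxicity screen used HT-1080-NT cells plated 2 hours before compound delivery. ATP-based CellTiter-Glo luminescence measured viability, normalized to DMSO and no-cell controls.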
ELG1 repair inh: qHTS screen for small molecules that inhibit ELG1-dependent DNA repair in human embryonic kidney (HEK293T) cells expressing luciferase-tagged ELG1; actives 2.3% (n = 330,000); Potency, µM (doses to about 46.1 µM), usual class: inhibitors; AID 504467, 2011; HEK293T ELG1-luciferase reporter, luminescence, 16 h; DNA damage induced by 5-fluorouridine; note: nearly all actives have a fitted effect of over 55% in size
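DMSO vehicle served as the neutral condition. Each well held 2,000 cells given 5-fluorouridine plus compound; after 16 hr at 37 °C/5% CO2, ONE-Glo was added and luciferase measured 30 min later.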
DT40 TDP1 no CPT: qHTS for Inhibitors of human tyrosyl-DNA phosphodiesterase 1 (TDP1): qHTS in cells in absence of CPT. DT40 Tdp1-/- hTDP1 cells, no CPT, ATP luminescence, 48 h. actives 15% (n = 420,000). Potency, µM (titrated, usually from 46.2 µM), actives largely listed as inhibitors; note: nearly all actives have a fitted effect of over 55% in size
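Chicken DT40 Tdp1-/- cells stably complemented with human TDP1 were seeded at 400 cells/well with DMSO in place of 20 nM camptothecin. After compound pinning, cells grew at least 48 hr at 37 °C; viability read by CellTiter-Glo luminescence.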
DT40 TDP1 CPT: qHTS for Inhibitors of human tyrosyl-DNA phosphodiesterase 1 (TDP1): qHTS in cells in presence of CPT | chicken DT40 Tdp1-/-;hTDP1 cells + 20 nM CPT, ATP luminescence, 48 h | Potency, µM (titrated, usually from 46.2 µM), actives largely listed as inhibitors | actives 12% (n = 420,000); note: nearly all actives have a fitted effect of over 55% in size
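Cell growth measured by CellTiter-Glo luminescence after a minimum 48 h, 37 C compound exposure with 20 nM CPT in Tdp1-knockout DT40 cells stably expressing hTDP1, seeded 400/well; qHTS titration format.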
Each line names hits and unclear results; the compound was inactive in the other large screens; ! = not confirmed by another sample. Unless noted, calls come from the whole dose curve; as a rule, active = well fitted curve in the direction sought with a large enough effect; inconclusive = small, poorly fitted or top-dose-only effect, or another doubt; inactive = no such curve, though single readings can be large; an effect the other way counts as inactive or inconclusive.

Cn1cc(-c2nc3cncnc3n(Cc3ccccc3Cl)c2=O)c2ccccc21	none (no result: HT1080 IDH1KD tx, IL1B secr inh, HT1080NT lethal, ELG1 repair inh)
Cc1nn(C(C)(C)C)c(OC(=O)c2cccs2)c1S(=O)(=O)c1ccccc1	HT1080 IDH1KD tx inconclusive, HT1080NT lethal 20.6µM, DT40 TDP1 no CPT inconclusive
CCOC(=O)N1CCN(C(=O)c2oc3ccc(S(=O)(=O)N4CCOCC4)cc3c2C)CC1	ELG1 repair inh inconclusive
C[C@H](CO)N1C[C@H](C)[C@@H](CN(C)C(=O)Nc2ccc(C(F)(F)F)cc2)Oc2c(NS(=O)(=O)c3ccccc3)cccc2C1=O	none
O=C(CSc1nnc(CNc2ccccc2)o1)c1ccc2c(c1)OCCO2	IL1B secr inh -68, DT40 TDP1 no CPT inconclusive, DT40 TDP1 CPT inconclusive
CCOC(=O)N/N=C/c1cn(CCCOc2ccc(C)cc2)c2ccccc12	DT40 TDP1 no CPT 21µM, DT40 TDP1 CPT inconclusive
COc1cc(C(=O)OCCN2CCOCC2)cc(OC)c1OC	none
CS(=O)(=O)Nc1cccc(-c2ccc3ncnc(N4CCNCC4)c3c2)c1	DT40 TDP1 no CPT inconclusive, DT40 TDP1 CPT 15µM (no result: HT1080 IDH1KD tx, IL1B secr inh, HT1080NT lethal, ELG1 repair inh)
CCOC(=O)N/N=C/c1cn(CCCOc2ccccc2)c2ccccc12	ELG1 repair inh inconclusive, DT40 TDP1 no CPT inconclusive, DT40 TDP1 CPT inconclusive
CN(C)CCNC(=O)c1cccc2c(-c3ccc(F)c(F)c3)coc12	HT1080 IDH1KD tx inconclusive, HT1080NT lethal inconclusive, DT40 TDP1 no CPT inconclusive, DT40 TDP1 CPT inconclusive (no result: ELG1 repair inh)
COc1ccc(CNC(=O)CSc2nc(-c3ccccc3)cc(-c3cccs3)c2C#N)cc1	ELG1 repair inh inconclusive, DT40 TDP1 no CPT inconclusive, DT40 TDP1 CPT 14.6µM
CCOc1ccccc1C(=O)NC(C(=O)NCCc1ccccn1)C(C)C (centres undefined)	DT40 TDP1 no CPT inconclusive, DT40 TDP1 CPT inconclusive
Cc1cc(C)n(-c2nc(N(c3ccccc3)c3ccccc3)nc(-n3nc(C)cc3C)n2)n1	IL1B secr inh -84, ELG1 repair inh 26µM, DT40 TDP1 no CPT 13µM, DT40 TDP1 CPT 18µM
CCOc1ccc(NC(=O)Nc2cc3c(cc2N2CCCCC2)n(C)c(=O)n3C)cc1	DT40 TDP1 no CPT 13µM, DT40 TDP1 CPT 11.6µM (no result: HT1080 IDH1KD tx, IL1B secr inh, HT1080NT lethal, ELG1 repair inh)
Oc1cc(O)cc(/C=C/c2ccc(O)c(O)c2)c1	HT1080 IDH1KD tx inconclusive, HT1080NT lethal inconclusive, ELG1 repair inh inconclusive, DT40 TDP1 no CPT 0.651µM, DT40 TDP1 CPT 10.3µM!
CCCOc1ccc(/C=N/NC(=S)Nc2ccccc2[N+](=O)[O-])c(O)c1	HT1080 IDH1KD tx 15µM, HT1080NT lethal 9.2µM, ELG1 repair inh inconclusive, DT40 TDP1 no CPT 5.2µM, DT40 TDP1 CPT 5.8µM
Cc1ccccc1-c1cncnc1NCc1cccnc1	none (no result: HT1080 IDH1KD tx, IL1B secr inh, HT1080NT lethal, ELG1 repair inh)
COc1ccc(-c2cc(-c3ccccc3)nc(SCC(=O)Nc3ccccc3C)c2C#N)cc1	none (no result: HT1080 IDH1KD tx, IL1B secr inh, HT1080NT lethal, ELG1 repair inh)
CCc1nnc(NC(=O)CSc2nnc(Cc3ccccc3)o2)s1	HT1080NT lethal inconclusive, DT40 TDP1 CPT inconclusive
CC1(C(=O)NS(=O)(=O)c2cccc(C#N)c2)CCN1C(=O)CC1CCCCC1 (centres undefined)	none (no result: ELG1 repair inh)
CCOC(=O)c1sc(NC(=O)c2nc3ncccn3n2)c(C(=O)OC)c1C	none (no result: HT1080 IDH1KD tx, IL1B secr inh, HT1080NT lethal, ELG1 repair inh)
Cc1c(Cl)cccc1NC(=O)Nc1cc(C(C)(C)C)on1	DT40 TDP1 no CPT 15µM, DT40 TDP1 CPT inconclusive
C=CCNc1nc2c(c(=O)[nH]c(=O)n2C)n1CCCc1ccccc1	none
COCCNC(=O)C1=NOC(Cn2cc(C#N)c(=O)n(C)c2=O)C1 (centres undefined)	none
C(=C\c1ccco1)/c1nc2ccccc2[nH]1	ELG1 repair inh inconclusive, DT40 TDP1 no CPT 23µM, DT40 TDP1 CPT inconclusive
Cc1ccc(C)c(C(=O)c2ccccc2NC(=O)c2ccccn2)c1	HT1080 IDH1KD tx 21µM, HT1080NT lethal inconclusive, DT40 TDP1 no CPT 9.2µM, DT40 TDP1 CPT 16µM
COc1ccc(C(=O)COC(=O)C2CCN(c3ccc(C(F)(F)F)cn3)CC2)c(OC)c1	DT40 TDP1 no CPT 21µM, DT40 TDP1 CPT inconclusive
COc1cc(C)ccc1OCC(=O)Nc1ccccc1N1CCOCC1	DT40 TDP1 no CPT inconclusive
COc1ccc(N)cc1-n1c(C)ccc1C	IL1B secr inh inconclusive, ELG1 repair inh inconclusive, DT40 TDP1 CPT 7.3µM
CC1(C)CC(NC(=S)Nc2ccc(S(N)(=O)=O)cc2)CC(C)(C)N1	none
CCOc1ccc(NC(=O)CN2CCN(C(=O)C3CCCO3)CC2)cc1 (centres undefined)	none
CN(C)CCNC(=O)/C(=C/c1ccc(-c2ccc(Cl)cc2Cl)o1)NC(=O)c1ccccc1	HT1080 IDH1KD tx 20.6µM, IL1B secr inh -67.2, HT1080NT lethal inconclusive, DT40 TDP1 no CPT inconclusive, DT40 TDP1 CPT inconclusive
Cc1ccc(Cl)cc1N1CCN(C(=O)COc2ccc(S(=O)(=O)NC(C)C)cc2)CC1	ELG1 repair inh 7.31µM, DT40 TDP1 no CPT 18.4µM, DT40 TDP1 CPT 13µM
CC(=O)NCCC(=O)N1CCCC(N2CCN(c3cccc(Cl)c3)CC2)C1 (centres undefined)	ELG1 repair inh inconclusive
COc1cc(/C=C/C(=O)OCC(=O)Nc2cc(S(=O)(=O)N3CCCCC3)ccc2C)ccc1O	ELG1 repair inh inconclusive, DT40 TDP1 no CPT inconclusive, DT40 TDP1 CPT inconclusive
COC(=O)C(C)Sc1ccc2nnc(CCNS(=O)(=O)c3ccccc3)n2n1 (centres undefined)	none
CC(=O)c1c(C)[nH]c(C(=O)OCC(=O)NNC(=O)c2ccc([N+](=O)[O-])cc2)c1C	none
CCN(CC(=O)Nc1ccccc1OC)C(=O)c1cc(S(=O)(=O)N2CCCCCC2)ccc1OC	ELG1 repair inh inconclusive, DT40 TDP1 no CPT 12µM, DT40 TDP1 CPT 16µM
Cc1cc(-c2ccc(C(C)C)c(S(=O)(=O)Nc3cc(C)on3)c2)on1	ELG1 repair inh inconclusive
